The results in this text go back to PubChem BioAssay (NCATS).

Results filed as inconclusive are left out. Entries that show only a call come without a potency. Activity calls are given as the source filed them. Calls follow the shape of the dose curve; as a rule, active = well fitted inhibition curve with a large enough effect; inconclusive = small, poorly fitted or top-dose-only effect; inactive = no such curve, though single readings can be large or run the other way.
Potency is read from the fitted curve at half-maximal effect.

For this assay, the target named is Glutaminase kidney isoform, mitochondrial (Homo sapiens) (UniProt O94925). The experiment in a line: qHTS for Inhibitors of Glutaminase (GLS): LOPAC Validation (AID 624146). Also: nearly all actives have a fitted effect of over 60% in size. The following applies: glutaminase enzyme activity inhibition; series mostly up to 46.1 µM. From the text: Glutaminase (GLS) catalyzes the hydrolysis of glutamine into glutamate and ammonia. It plays a critical role in glutaminolysis, which is an important energy source for proliferating cells. It was shown that c-Myc, an oncogenic transcription factor known to regulate microRNAs and to stimulate cell proliferation, increases glutamine metabolism by stimulating the expression of GLS via direct suppression of miR23a and miR23b.
Glutaminase kidney isoform, mitochondrial (Homo sapiens), sequence (O94925 whole entry, looked up, canonical isoform): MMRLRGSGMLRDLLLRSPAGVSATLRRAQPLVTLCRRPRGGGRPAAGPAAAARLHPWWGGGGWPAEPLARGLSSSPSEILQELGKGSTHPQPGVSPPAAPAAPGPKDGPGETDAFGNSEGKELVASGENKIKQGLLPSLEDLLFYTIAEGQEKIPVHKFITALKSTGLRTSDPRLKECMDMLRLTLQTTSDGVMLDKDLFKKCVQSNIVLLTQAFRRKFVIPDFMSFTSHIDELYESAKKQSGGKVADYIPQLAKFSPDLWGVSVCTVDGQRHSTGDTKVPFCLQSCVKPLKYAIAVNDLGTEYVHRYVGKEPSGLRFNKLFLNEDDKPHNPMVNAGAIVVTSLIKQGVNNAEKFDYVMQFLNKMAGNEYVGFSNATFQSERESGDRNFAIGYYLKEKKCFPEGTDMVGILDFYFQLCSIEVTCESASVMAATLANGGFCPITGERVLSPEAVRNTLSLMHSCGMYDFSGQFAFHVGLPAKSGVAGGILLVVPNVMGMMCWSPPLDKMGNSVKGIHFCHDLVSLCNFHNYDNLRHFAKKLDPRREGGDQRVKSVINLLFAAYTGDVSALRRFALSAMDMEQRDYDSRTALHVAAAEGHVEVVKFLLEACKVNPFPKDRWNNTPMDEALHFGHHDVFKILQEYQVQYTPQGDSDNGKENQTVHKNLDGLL
GLS is also thought to play a pathogenic role on HAD using a human HIV-1 infected macrophage system. […] GLS inhibition limits glutamate release and provides neuroprotection against HIV-1 infected macrophages.
The overall goal of this project is to identify small molecule inhibitors of GLS through quantitative high throughput screening (qHTS) of the MLSMR. A validated potent and selective inhibitor can be used as a tool molecule to further study the pharmacology of its target as well as explore its potential therapeutic application in cancer and inflammatory neurological disorders, such as HIV1-associated dementia (HAD) and multiple sclerosis.
NIH Chemical Genomics Center [NCGC]
NIH Molecular Libraries Probe Centers Network [MLPCN]
Assay Submitter (PI): Barbara S. Slusher, Johns Hopkins University
Three 3 uL of hKGA is dispensed into black well 1536-well plates in 45 mM KH2PO4 (pH 8.2), 0.02% Tween-20. Then 23 nL of compounds are added through pin tool transfer. To this, 1 uL of 1mM L-Glutamine and 1 uL of a solution of L-Glutamateoxidase, HRP, Amplex red are added. Plate is centrifuged for 25 sec before an initial fluorescence read is obtained on the ViewLux, after 30 min of RT incubation, the final read is taken on the ViewLux.
(In qHTS, concentration-response curves come from the screen itself.)
Turning to `CCCN1CCC[C@@H](c2cccc(O)c2)C1`, the Potency entry was “inactive”. The entry for `CCn1cnc2c(Nc3cccc(Cl)c3)nc(N[C@@H]3CCCC[C@@H]3N)nc21` is “inactive”; for `CCCN1CCc2cccc3c2[C@H]1Cc1ccc(O)c(O)c1-3` it is 1.41 µM (active); for `NC(C(=O)O)c1cc(=O)[nH]o1` (stereo not given) it is “inactive”. To `N[C@@H](Cn1ccc(=O)[nH]c1=O)C(=O)O` belongs “inactive”; to `CCCC[N+]1(C)C2CC(OC(=O)[C@H](CO)c3ccccc3)CC1C1OC12` (stereo not given in full), “inactive”; to `C[C@@H]1O[C@H](C[N+](C)(C)C)CS1`, “inactive”. With `O=C(O)c1cc[c]([Hg][Cl])cc1`, the Potency was 3.55 µM (active). The entry for `COc1ccc2c(c1)c(CCN1CCOCC1)c(C)n2C(=O)c1cccc(Cl)c1Cl` is “inactive”. The entry for `N#CCCN` is “inactive”. To `Ic1ccccc1CNC1C2CCN(CC2)C1C(c1ccccc1)c1ccccc1` (stereo not given) belongs “inactive”; to `N[C@@]1(C(=O)O)CC[C@@H](C(=O)O)C1`, “inactive”; to `CC(=O)OCC1=C(C(=O)O)N2C(=O)[C@@H](NC(=O)CCC[C@@H](N)C(=O)O)[C@H]2SC1`, “inactive”. Consider `CCCN(CCC)CCc1c[nH]c2ccc(C(N)=O)cc12`, for which the Potency result was “inactive”.

In the case of `NC(=O)c1cc(N2CC2)c([N+](=O)[O-])cc1[N+](=O)[O-]`, the Potency result was “inactive”.

With `CN1CC[C@@]2(C)c3cc(O)ccc3N(C)C12` (stereo not given in full), the Potency is 10 µM (active). As to `CP(=O)(O)C1=CCNCC1`, the Potency entry was “inactive”. As for `CC(=O)NBr`, the Potency entry is “inactive”.

Turning to `N=C(N)c1ccc(CS(=O)(=O)F)cc1`, the Potency entry was “inactive”. The entry for `NCCc1ccc(S(=O)(=O)F)cc1` is “inactive”. To `NCCCP(=O)(O)O` belongs “inactive”. Consider `NC(Cc1cc(O)c(O)cc1O)C(=O)O` (stereo not given), for which the Potency entry was “inactive”. The entry for `Cc1sc2ccccc2c1CC1=NCCN1` is “inactive”; for `NNC(N)=O` it is “inactive”; for `C[C@@H]1O[C@@H](O[C@H]2C[C@@H](O)[C@]3(CO)[C@@H]4C(CC[C@]3(O)C2)[C@@]2(O)CC[C@H]([C@@H]3COC(=O)C3)[C@@]2(C)C[C@H]4O)[C@H](O)[C@H](O)[C@H]1O` (stereo not given in full) it is “inactive”. The entry for `COc1ccc2c(c1)C13CCCCC1C(C2)N(C)CC3` (stereo not given) is “inactive”.

As to `CCCn1c(=O)c2[nH]c(C3CCCC3)nc2n(CCCOC(=O)c2ccc(S(=O)(=O)F)cc2)c1=O`, the Potency entry was “inactive”.

As to `COC(=O)N1CCN(C(=O)Cc2ccc(Cl)c(Cl)c2)C(CN2CCCC2)C1` (stereo not given), the Potency result is “inactive”. On to `CN(C(=O)Cc1ccc(Cl)c(Cl)c1)C(CN1CCCC1)c1cccc(OCC(=O)O)c1` (stereo not given), for which the Potency result is “inactive”. To `Clc1cc(I)cc(Cl)c1NC1=NCCN1` belongs “inactive”. Take `c1ccc2c(c1)[I+]c1ccccc1-2`: the Potency result was “inactive”. The figure for `CN1CCc2cc(O)cc3c2[C@H]1Cc1ccc(O)c(O)c1-3` is 2.24 µM (active); for `C=CCN1CC[C@]23c4c5ccc(O)c4O[C@@H]2/C(=N/N=C2\CC[C@@]4(O)C6Cc7ccc(O)c8c7[C@@]4(CCN6CC=C)[C@@H]2O8)CC[C@@]3(O)C1C5` it is 2 µM (active); for `C[N+]1(C)CCc2cc3c(cc2[C@H]1[C@@H]1OC(=O)c2c1ccc1c2OCO1)OCO3` it is “inactive”.

With `C[Se]C[C@H](N)C(=O)O`, the Potency result was “inactive”. The entry for `C[N+](C)(C)CCOC(=O)CBr` is “inactive”; for `O=C1C=CC(=O)C=C1` it is “inactive”. The figure for `CC(C)(C)c1cc(C=C(C#N)C#N)cc(C(C)(C)C)c1O` is 12.6 µM (active). In the case of `CC(N)[C@H](O)c1ccc(O)c(O)c1` (stereo not given in full), the Potency result was “inactive”. In the case of `CO[C@H]1CC=C2CCN3CCC4=C(CC(=O)OC4)[C@]23C1`, the Potency entry is “inactive”.
